Among the data in the supplement of paper PMC6609913 are normalised cell viability values, retold here.

This test relates to V-C8 (BRCA2-deficient hamster cells). Briefly: normalised cell viability (fraction of plate median); higher = more viable cells (less toxic). The following applies: 5 µM. Summed up: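 In two screens, library drugs at 5 μM were given for 3 days (screen 1) or 6 days (screen 2) to hamster V-C8 cells without BRCA2 and V-C8 cells with BRCA2 restored, seeded 24 h earlier in 96-well plates. A resazurin assay gave the cell viability readout, expressed as modified robust per cent of sample against the plate median, with triplicate wells averaged.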

Where a name gives a salt, the structure may show the parent alone. ± gives the standard deviation of the averaged measurements. Over roughly 1,300 compounds, “normalised cell viability” has its median near 1; the lowest 2% begin near 0.14. What follows is part of a selection rich in the lowest values, with near analogues and random picks from the rest.

Consider `CC(=O)O[C@H]1C(=O)[C@@]2(C)[C@H]([C@H](OC(=O)c3ccccc3)[C@]3(O)C[C@H](OC(=O)[C@H](O)[C@@H](NC(=O)c4ccccc4)c4ccccc4)C(C)=C1C3(C)C)[C@]1(OC(C)=O)CO[C@@H]1C[C@@H]2O` [Paclitaxel], for which the normalised cell viability is 0.193 ± 0.01 (treatment time: 3 days) and 0.199 ± 0.0046 (treatment time: 6 days).

On to `O=C(O)Cc1cc(I)c(Oc2ccc(O)c(I)c2)c(I)c1` [Tiratricol, 3,3',5-triiodothyroacetic acid], for which the normalised cell viability is, setting by setting: (treatment time: 3 days) 0.981 ± 0.023; (treatment time: 6 days) 1.03 ± 0.032.

`Clc1cnccn1` [2-Chloropyrazine]: the normalised cell viability was found to be 1.03 ± 0.019 (treatment time: 3 days) and 1.02 ± 0.016 (treatment time: 6 days).

As to `CCCCc1nc(Cl)c(CO)n1Cc1ccc(-c2ccccc2-c2nnn[nH]2)cc1` [Losartan], the normalised cell viability stood at 1.019 ± 0.0051 (treatment time: 3 days) and 1.052 ± 0.0052 (treatment time: 6 days).

Consider `c1ccc2c(c1)CCCc1cc(NCCN3CCOCC3)nnc1-2`, for which the normalised cell viability came out at 0.351 ± 0.016 (treatment time: 3 days) and 0.496 ± 0.056 (treatment time: 6 days).

For `c1ccc(-c2ccc(C(c3ccccc3)n3ccnc3)cc2)cc1` (stereo unspecified) [Bifonazole], the normalised cell viability reads like this: (treatment time: 3 days) 0.878 ± 0.032; (treatment time: 6 days) 0.74 ± 0.06.

The molecule `CCCCC(CC)CNC(=N)NC(=N)NCCCCCCNC(=N)NC(=N)NCC(CC)CCCC` (stereo unspecified) [Alexidine dihydrochloride] showed a normalised cell viability (treatment time: 3 days) of 0.124 ± 0.0044 and a normalised cell viability (treatment time: 6 days) of 0.132 ± 0.0043.

For the molecule `CNC(=C[N+](=O)[O-])NCCSCc1ccc(CN(C)C)o1` [Ranitidine hydrochloride], the normalised cell viability reads like this: (treatment time: 3 days) 1.02 ± 0.13; (treatment time: 6 days) 1.08 ± 0.045.

In the case of `CCN(CC)CCCC(C)Nc1ccnc2cc(Cl)ccc12` (stereo unspecified) [Chloroquine diphosphate], the normalised cell viability reads like this: (treatment time: 3 days) 0.756 ± 0.026; (treatment time: 6 days) 0.76 ± 0.0079.

The molecule `Cc1cn([C@H]2C=C[C@@H](CO)O2)c(=O)[nH]c1=O` [Stavudine] showed a normalised cell viability (treatment time: 3 days) of 1.05 ± 0.077 and a normalised cell viability (treatment time: 6 days) of 1.23 ± 0.35.

With `CC1=Nc2ccc(Cl)cc2S(=O)(=O)N1` [Diazoxide], the normalised cell viability runs as follows: (treatment time: 3 days) 0.95 ± 0.024; (treatment time: 6 days) 1.01 ± 0.054.

In the case of `C=CC(N)CCC(=O)O` (stereo unspecified) [Vigabatrin], the normalised cell viability (treatment time: 3 days) came to 1.04 ± 0.061 and the normalised cell viability (treatment time: 6 days) came out at 1.03 ± 0.042.

For the molecule `CC1(C)S[C@@H]2[C@H](NC(=O)[C@H](NC(=O)N3CCNC3=O)c3ccccc3)C(=O)N2[C@H]1C(=O)O` [Azlocillin sodium salt], the normalised cell viability by setting is: (treatment time: 3 days) 1.01 ± 0.015; (treatment time: 6 days) 0.988 ± 0.092.

For the molecule `C=C1C(=O)O[C@H]2[C@H]1CC/C(C)=C/CC[C@@]1(C)O[C@@H]21` [Parthenolide], the normalised cell viability came out at 0.199 ± 0.017 (treatment time: 3 days) and 0.416 ± 0.11 (treatment time: 6 days).

On to `CSc1ccc2c(c1)N(CCC1CCCCN1C)c1ccccc1S2` (stereo unspecified) [Thioridazine hydrochloride], for which the normalised cell viability (treatment time: 3 days) was determined as 0.121 ± 0.0035 and the normalised cell viability (treatment time: 6 days) turned out to be 0.0951 ± 0.0067.

As for `Clc1ccc(C(Cn2ccnc2)OCc2c(Cl)cccc2Cl)c(Cl)c1` (stereo unspecified) [Isoconazole], the normalised cell viability (treatment time: 3 days) was found to be 1.12 ± 0.04 and the normalised cell viability (treatment time: 6 days) was 1.09 ± 0.045.

In the case of `CCOc1ccc(Cc2nccc3cc(OCC)c(OCC)cc23)cc1OCC` [Ethaverine hydrochloride], the normalised cell viability by setting is: (treatment time: 3 days) 0.625 ± 0.013; (treatment time: 6 days) 0.534 ± 0.022.

As to `C[C@@H]1NC(=O)NC1=O` [Methylhydantoin-5-(L)], the normalised cell viability worked out at 1 ± 0.089 (treatment time: 3 days) and 1.07 ± 0.013 (treatment time: 6 days).

On to `N=C(N)c1ccc(OCCCCCOc2ccc(C(=N)N)cc2)cc1` [Pentamidine isethionate], for which the normalised cell viability (treatment time: 3 days) is 0.596 ± 0.07 and the normalised cell viability (treatment time: 6 days) was found to be 0.597 ± 0.085.

For the molecule `CC(C)(C)C(=O)OCOC(=O)[C@@H]1N2C(=O)[C@@H](/N=C/N3CCCCCC3)[C@H]2SC1(C)C` [Pivmecillinam hydrochloride], the normalised cell viability runs as follows: (treatment time: 3 days) 0.959 ± 0.056; (treatment time: 6 days) 1.01 ± 0.039.

`CN1CCCCC1CCN1c2ccccc2Sc2ccc([S+](C)[O-])cc21` (stereo unspecified) [Mesoridazine besylate] displayed a normalised cell viability (treatment time: 3 days) of 1.07 ± 0.07 and a normalised cell viability (treatment time: 6 days) of 1.07 ± 0.017.

As to `COc1cccc(N(C)C(=S)Oc2ccc3c(c2)CCCC3)n1` [Liranaftate], the normalised cell viability is, setting by setting: (treatment time: 3 days) 0.805 ± 0.038; (treatment time: 6 days) 0.74 ± 0.046.

As for `CCCCNc1c(C(=O)OCC)c(C)nc2c1cnn2CC` [Tracazolate hydrochloride], the normalised cell viability reads like this: (treatment time: 3 days) 0.947 ± 0.034; (treatment time: 6 days) 1.03 ± 0.013.

For `CC(=O)OCC(=O)[C@@]1(OC(C)=O)[C@@H](C)C[C@H]2[C@@H]3C[C@H](F)C4=CC(=O)C=C[C@]4(C)[C@@]3(F)[C@@H](O)C[C@@]21C` [Diflorasone Diacetate], the normalised cell viability reads like this: (treatment time: 3 days) 1.18 ± 0.074; (treatment time: 6 days) 1.02 ± 0.051.

As for `CC(C)n1c(/C=C/C(O)CC(O)CC(=O)O)c(-c2ccc(F)cc2)c2ccccc21` (stereo unspecified) [Fluvastatin sodium salt], the normalised cell viability came to 0.121 ± 0.0047 (treatment time: 3 days) and 0.156 ± 0.004 (treatment time: 6 days).

As for `O=C(CCCCC(=O)Nc1c(I)cc(I)c(C(=O)O)c1I)Nc1c(I)cc(I)c(C(=O)O)c1I` [Iodipamide], the normalised cell viability runs as follows: (treatment time: 3 days) 1.03 ± 0.06; (treatment time: 6 days) 0.972 ± 0.029.

For the molecule `O=C(Nc1ccc([N+](=O)[O-])cc1Cl)c1cc(Cl)ccc1O` [Niclosamide], the normalised cell viability is, setting by setting: (treatment time: 3 days) 0.124 ± 0.0032; (treatment time: 6 days) 0.0967 ± 0.0062.

Take `CC[N+](CC)(CC(=O)Nc1c(C)cccc1C)Cc1ccccc1` [Denatonium benzoate]: the normalised cell viability is, setting by setting: (treatment time: 3 days) 1.01 ± 0.031; (treatment time: 6 days) 1.07 ± 0.019.

As to `NC1CCN(c2nc3c(cc2F)c(=O)c(C(=O)O)cn3-c2ccc(F)cc2F)C1` (stereo unspecified) [Tosufloxacin hydrochloride], the normalised cell viability was determined as 1.01 ± 0.048 (treatment time: 3 days) and 1.08 ± 0.024 (treatment time: 6 days).

`CNCCC=C1c2ccccc2C=Cc2ccccc21` [Norcyclobenzaprine]: the normalised cell viability came out at 0.959 ± 0.045 (treatment time: 3 days) and 0.835 ± 0.035 (treatment time: 6 days).

In the case of `CO[C@H]1/C=C/O[C@@]2(C)Oc3c(C)c(O)c4c(c3C2=O)C2=NC3(CCN(CC(C)C)CC3)NC2=C(NC(=O)/C(C)=C\C=C\[C@H](C)[C@H](O)[C@@H](C)[C@@H](O)[C@@H](C)[C@H](OC(C)=O)[C@@H]1C)C4=O` [Rifabutin], the normalised cell viability runs as follows: (treatment time: 3 days) 0.973 ± 0.096; (treatment time: 6 days) 0.876 ± 0.032.

As to `CC[C@H](C)[C@H](N)C1=N[C@H](C(=O)N[C@@H](CC(C)C)C(=O)N[C@H](CCC(=O)O)C(=O)N[C@H](C(=O)N[C@H]2CCCCNC(=O)[C@H](CC(N)=O)NC(=O)[C@@H](CC(=O)O)NC(=O)[C@H](Cc3cnc[nH]3)NC(=O)[C@@H](Cc3ccccc3)NC(=O)[C@H]([C@@H](C)CC)NC(=O)[C@@H](CCCN)NC2=O)[C@@H](C)CC)CS1` [Bacitracin], the normalised cell viability turned out to be 1.05 ± 0.02 (treatment time: 3 days) and 0.983 ± 0.061 (treatment time: 6 days).

`CN(C/C=C/c1ccccc1)Cc1cccc2ccccc12` [Naftifine hydrochloride]: the normalised cell viability worked out at 0.199 ± 0.019 (treatment time: 3 days) and 0.219 ± 0.0077 (treatment time: 6 days).
